Our source for the outcome values is PubChem BioAssay (NCATS).

Each structure is given as a SMILES string. Results filed as inconclusive are left out. Active and inactive are the calls of the source. Calls come from the whole dose curve.

Peroxisome proliferator-activated receptor delta (Homo sapiens), sequence (Q03181 whole entry, looked up): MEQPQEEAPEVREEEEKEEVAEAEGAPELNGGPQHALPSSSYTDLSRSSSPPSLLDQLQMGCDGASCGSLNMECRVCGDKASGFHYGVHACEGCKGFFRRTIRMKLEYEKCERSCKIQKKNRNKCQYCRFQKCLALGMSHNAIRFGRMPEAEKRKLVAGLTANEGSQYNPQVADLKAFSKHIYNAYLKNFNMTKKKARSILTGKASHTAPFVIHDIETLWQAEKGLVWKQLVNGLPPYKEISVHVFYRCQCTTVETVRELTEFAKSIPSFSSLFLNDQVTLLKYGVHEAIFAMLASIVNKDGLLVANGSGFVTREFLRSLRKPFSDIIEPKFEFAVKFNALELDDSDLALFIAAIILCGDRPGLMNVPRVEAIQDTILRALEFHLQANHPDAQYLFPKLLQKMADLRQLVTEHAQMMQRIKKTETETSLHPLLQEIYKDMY

The test has as its target Peroxisome proliferator-activated receptor delta (Homo sapiens) (UniProt Q03181). Description: qHTS assay for small molecule agonists of peroxisome proliferator-activated receptor delta signaling (AID 588534). Conditions: HEK293T PPARdelta-UAS-bla, beta-lactamase ratio, 18 h; series mostly up to 76.7 µM. Summed up:
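Cells carrying a PPAR-delta beta-lactamase reporter were treated with compounds for 18 h at 37 °C in agonist mode. CCF4 fluorescence was read after 2 h; EC50 and efficacy from Hill fits.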
In the case of `Cc1ccc(N(C)C)cc1`, the outcome was inactive. On to `C=Cc1cccc(C)c1`, for which the outcome was inactive. Then `CCN(Cc1ccccc1)c1ccccc1`, with “inactive”; and `CSC(=O)c1cccc2nnsc12`, with “inactive”; and `CCCCC(CC)COC(C)=O` (stereo not given), with “inactive”. Turning to `COc1ccc(N)c(OC)c1`, the result was inactive.

Regarding `CCOC(=O)C1=NN(c2ccc(Cl)cc2Cl)C(C)(C(=O)OCC)C1` (stereo not given), the result was inactive. In the case of `Cc1cc(C)c(N)c(Cl)c1`, the outcome was inactive.

With `CCOC(=O)C1OC1c1ccccc1` (stereo not given), the result was inactive.

Consider `ClCCCl`, for which the outcome was inactive. In the case of `COCCOCCOCCO` it was “inactive”; in that of `CS/C(=N\O)C(=O)N(C)C`, “inactive”. In the case of `CC1(C)C(=O)NC(=O)N1CO` it was “inactive”.

Regarding `O=C(O)c1cc(Cl)cc(Cl)c1`, the result was inactive.

In the case of `C=CC(=O)OCCOc1ccccc1`, the outcome was inactive. Turning to `OCC(O)CO`, the result was inactive.

For the compound `O=C1OC(=O)c2cc([N+](=O)[O-])ccc21`, the result was inactive. Turning to `Cc1ccc(S(=O)(=O)N=C=O)cc1`, the outcome was inactive. As to `CC1CCC(C(C)C)C(O)C1` (stereo not given), the outcome was inactive. `CC(C)=CCC/C(C)=C/C=O`: the outcome was inactive. `O=C(O)c1cccc(Cl)c1Cl`: the result was inactive.

For `COc1c(Cl)ccc(Cl)c1C(=O)O`, the outcome was inactive.

`O=C(O)CNC(=O)c1ccc([N+](=O)[O-])cc1`: the result was inactive. `O=[N+]([O-])C(CO)(CO)CO`: the outcome was inactive. Take `CCCCCCOCCOCCO`: the result was inactive. In the case of `CN(C)C(=O)Nc1ccccc1`, the result was inactive.

In the case of `CCN(Cc1cccc(S(=O)(=O)O)c1)c1ccc(C(=C2C=CC(=[N+](CC)Cc3cccc(S(=O)(=O)[O-])c3)C=C2)c2ccccc2)cc1`, the outcome was inactive. In the case of `O=Cc1c(Cl)cccc1Cl`, the result was inactive. Turning to `C1CCCNCC1`, the result was inactive.

Take `Oc1cc2c(cc1O)[C@H]1c3ccc(O)c(O)c3OC[C@@]1(O)C2`: the result was inactive. In the case of `CCC(O)OCCCOC` (stereo not given) it was “inactive”. With `C=CCOC(=O)COCCC(C)C`, the outcome was inactive. Consider `CCN(CC)c1cccc(O)c1`, for which the result was inactive. Turning to `COC(=O)c1cccc(C(=O)OC)c1`, the result was inactive. As to `O=[N+]([O-])c1cc(N(CCO)CCO)ccc1NCCO`, the result was inactive.

On to `O=Cc1ccc(Cl)cc1`, for which the outcome was inactive. For `Cc1ccc2ccccc2c1[N+](=O)[O-]`, the result was inactive.

As to `CCCCCCCC/C=C\CCCCCCCC(=O)OC`, the result was inactive. With `OCCOCCOCCOCCOCCO`, the result was inactive. Then `CC1=CC(=O)CC(C)(C)C1`, with “inactive”.
